The list is a sample of the results.
aSyn UTR act: Activators via SNCA 5'UTR binding, MLPCN; alpha-synuclein 5'UTR reporter, activators screen; activity score, % (tested at 7.5 µM), hits read low; 7.1% of 300,000 active; AID 1814; in the data active = activity score below about -60%
Hits are given with their value; 0 = inactive.

SMILES	aSyn UTR act
COc1cccc(NC(=O)CC(=O)c2ccc([N+](=O)[O-])cc2)c1	-115.4
Cc1ccc(NC(=O)C(=O)NCC2CCCO2)cc1 (stereo unspecified)	-85
Cc1ccc(-c2ccc(/C=C3\SC(N4CCOCC4)=NC3=O)o2)cc1	-72
O=C(NCc1cccnc1)c1cc(-c2ccccc2)on1	-89
Cc1ccc2nc(-c3ccc(N)cc3)sc2c1	0
COc1ccc(NC(=S)NNC(=O)c2cccs2)cc1	-81
CC(C)Sc1nnc(NC(=O)c2ccco2)s1	-64
CCCCc1nc2cc(C(=O)N(C)C3CCOCC3)ccc2o1	-165
CC(=O)c1cnc2cc(-c3ccc(C)cc3)nn2c1C	-243
COc1ccc(/C(C)=N/NC(=O)c2cccc(S(=O)(=O)N3CCCC3)c2)c(O)c1	0
C=CCOc1c(Cl)cc(CNc2ccc(C)c(Cl)c2)cc1OC	0
Cc1oc(C(C)(C)C)cc1C(=O)Nc1ccc2c(c1)OCO2	-87
O=C(Nc1cnc2ccccc2c1)c1cccnc1	-101.0
O=C(Nc1ccc(N2CCOCC2)nc1)c1cccs1	-104
Cc1[nH]c2ccccc2c1C(=O)CSc1ccccn1	-68
CN(C)CCN(C(=O)c1ccc(Br)s1)c1nc2cc3c(cc2s1)OCCO3	-72
Cn1nc(C(=O)Nc2nc3ccccc3[nH]2)c2ccccc2c1=O	-144
CCn1c(NC(=O)c2cccs2)nc2ccccc21	-89
COc1ccc(-c2coc3cc(OC4OC(CO)C(O)C(O)C4O)ccc3c2=O)cc1 (stereo unspecified)	-124
CC(C)c1cccc(C(C)C)c1NC(=O)CCl	-76
CC(=O)c1c(C)[nH]c(C(=O)Nc2ccc(C)c(C)c2)c1C	-88
COc1ccc(-n2cc(-c3ccc(Cl)cc3)[nH]c2=S)cc1	-91
Cc1ccc(C(=O)Nc2ccc(N3CCOCC3)nc2)cc1	-71
O=C1NC(=O)/C(=C/c2ccc(-c3cccc([N+](=O)[O-])c3)o2)S1	-126
COc1ccccc1NC(=S)N(Cc1ccco1)Cc1cc2cc(C)c(C)cc2[nH]c1=O	0
SMILES	aSyn UTR act
CCc1cc2c(=O)c(-c3ccc4c(c3)OCCO4)coc2c(CN2CCCCC2C)c1O (stereo unspecified)	-65
O=C(Nc1ccccc1)C1=C[C@H](c2ccc(C(F)(F)F)cc2)C[C@H](OCCCCO)O1	-91
O=C(CCc1nnc(CCCc2ccccc2)o1)NC(C1CC1)C1CC1	-146
O=C(CNc1ccc(Br)cc1)c1ccc(Br)s1	-68
Cc1cccc(C(=O)Nc2ccc(C(=O)/C=C/c3ccncc3)cc2)c1	-160
CCCc1ccc(OCc2ccc(C(=O)O)o2)c(OC)c1	-94.1
[O-]/[N+](=C/c1ccc(F)cc1)c1ccc(Cl)cc1	-177
COc1ccc(CNc2ncccc2[N+](=O)[O-])cc1	-79.5
CCn1cc(Br)c(C(=O)Nc2sc3c(c2C(N)=O)CCCC3)n1	-102.2
Cc1ccc(OCc2nc(-c3ccccc3)no2)cc1	-122
CC1CN(C(=O)c2ccc(-c3ccccc3Cl)o2)CC(C)O1 (stereo unspecified)	-64.4
COc1ccc(OCCSc2nc(N)cc(N)n2)cc1	-103
CC(=O)Nc1nc2ccccc2n1Cc1ccccc1C	0
CCOc1ccc(N(CC(=O)NCc2ccc(OC)cc2)S(C)(=O)=O)cc1	-81
O=C(N/N=C/c1cc2c(cc1[N+](=O)[O-])OCO2)c1ccccn1	-81.2
COc1ccc(/C=C/c2nnc(NC(C)=O)s2)cc1	-117
C/C(=N\NC(=O)c1n[nH]c2c1CCC2)c1cccs1	0
S=C(Nc1cc(Cl)cc(Cl)c1)NC1CCN(Cc2ccccc2)CC1	0
O=C(COc1ccc2ccccc2c1Br)Nc1ccncc1	-83.7
Clc1ccc(CO/N=C2\CCCc3nonc32)cc1	-70
COc1ccc(C(=O)n2c(N)nc3ccccc32)cc1OC	-177
COc1ccccc1C(=O)Nc1ccc(NC(=O)c2ccco2)cn1	-80.5
Oc1[nH]c2ccccc2c1N=Nc1ccccc1	-123
C=CCSc1nnc(-c2cc3c(s2)-c2ccccc2CC3)o1	-104
Cc1cc(-c2ccc(C(C)C)c(S(=O)(=O)N3CCN(c4ccccc4)CC3)c2)on1	0
SMILES	aSyn UTR act
S=C(Nc1ccccc1Cl)N1CCC(c2ccccc2)C1 (stereo unspecified)	-120
C/C(=N/NC(=O)c1ccc(C)s1)c1cccc(NC(=O)COc2ccc(Cl)cc2C)c1	-73
COc1ccc(Cc2nc3ccc(C(=O)N4CCCC4)cc3o2)cc1	-155.1
O=C(Nc1ccc2c(c1)OCO2)N1CCOCC1	-84
CCOC(=O)C1CCN(c2ccc(-c3cccs3)nn2)CC1	-212.5
COc1cccc(C2c3c(oc4ccccc4c3=O)C(=O)N2Cc2ccco2)c1 (stereo unspecified)	-99
O=C(NCCn1cc(SCc2ccccc2F)c2ccccc21)c1c(F)cccc1F	-62
CC(C)c1ccc(-c2nnn(CCC#N)n2)cc1	-107
COc1ccccc1NC(=O)/C=C/c1ccc2c(c1)OCO2	-167
O=C(Nc1ccccc1F)c1ccc(CSc2ccccc2)o1	-69.5
COc1cc(NC(=S)N2CCOCC2)c(OC)cc1Cl	-211.2
c1ccc(-c2noc(CC3CCCCC3)n2)cc1	-169
COC(=O)c1ccc(/C=C/c2ccc3cccc(OC)c3n2)cc1	-97
Cn1c(SCC(=O)Nc2ccccc2F)nnc1-c1cccs1	-78
COc1ccc(CNC(=O)c2ccc(C(C)(C)C)cc2)cc1	-126
Cc1sc2nc3ccc(NCc4ccco4)nn3c(=O)c2c1C	-119
CCN(CC)S(=O)(=O)c1ccc(N2CCOCC2)c(NC(=O)c2cc([N+](=O)[O-])ccc2Cl)c1	-164.0
CCCNC(=O)c1ccc2c(=O)c(O)c(-c3ccc(F)cc3)[nH]c2c1	0
COc1ccc(/C=C/c2nc3ccccc3c(=O)o2)cc1	0
COc1ccc(C(=O)/C=C/c2ccccc2)c(O)c1	-111
CCSc1nnc(NC(=O)c2ccccc2C)s1	-117.2
COc1ccc(/C=C/c2nc3ccccc3n2Cc2ccc(OC)c(OC)c2)cc1	-190.6
O=c1c2ccccc2oc2ccc(Oc3ccccc3)cc12	-122.5
CC(=O)c1c(C)oc2ccc(OCc3ccccc3)cc12	-71
CCOC(=O)c1ccc(NC(=S)N(CCN(C)C)Cc2cccs2)cc1	0
SMILES	aSyn UTR act
Cc1c(C(=O)Nc2ccccc2[N+](=O)[O-])csc1-c1ccccc1	-142.5
O=C(Nc1ccccc1)N1CC=C(c2ccccc2)CC1	-176.9
Nc1ccc2nc(SCc3cccc(F)c3)sc2c1	-139
COC(=O)c1c(NC(=O)c2cccs2)sc2c1CCC(C)C2 (stereo unspecified)	-113
Cc1nc(NC(=O)C2CC2)sc1C(=O)Nc1ccccc1Cl	-164
OCCN1CCN(CCCN2c3ccccc3Sc3ccc(C(F)(F)F)cc32)CC1	-65
O=C(Nc1ccc(O)cc1)c1c(O)c2c([nH]c1=O)CCCC2	-131
COc1ccccc1N1CCN(/N=C/c2cccc(OC)c2O)CC1	-67
O=C1CCCc2c1[nH]c1ccc(Cl)cc21	0
N#CC1(c2ccc(NC(=O)c3ccccc3)cc2)CCCC1	-89
